From PubChem BioAssay AID1159580 (chemical genetic matrix, 2015)
Several values for one entry are separate records, joined by “and”; a condition that tells them apart may be missing. Equal values may be shown once. Out of some 5,500 compounds screened, about 2,000 (36%) were called active. Another 18% or so got no clear call; they are omitted. No stated cut-off is given here; in the data, active means normalized growth mostly below about 0.91 (no sharp cut-off); inconclusive means no clear call, values can overlap the other calls; inactive means mostly above about 0.92. This is one part of the list.

Test: chemical genetic growth profiling, strain panel (AID 1159580);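 further: tested at 20 µM; growth read once vehicle control cultures reached saturation at 30 °C; 1 = growth at the plate median or of vehicle wells; lower values mean less growth of the strain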
Conditions: S. cerevisiae deletion strains, growth OD

Measured: normalized growth

CN[C@@H]1C(O)[C@@H](O[C@@H]2[C@@H](O)[C@H](O[C@H]3OC(CN)=CC[C@H]3N)[C@@H](N)C[C@H]2N)OC[C@]1(C)O (some centres undefined)
inactive: locus YAL013W, strain DEP1, hits give low values 1.02 | locus YAL021C, strain ccr4, hits give low values 1.01 | locus YAL026C, strain drs2, hits give low values 0.99 | locus YAL030W, strain snc1, hits give low values 1.01 | locus YBL061C, strain skt5, hits give low values 1.01 | locus YBR009C, strain hhf1, hits give low values 0.968 | locus YBR021W, strain FUR4, hits give low values 1.02 | locus YBR023C, strain chs3, hits give low values 1.01 | locus YBR171W, strain sec66, hits give low values 1.02 | locus YBR229C, strain ROT2, hits give low values 1.02 | locus YBR231C, strain swc5, hits give low values 1.02 | locus YBR279W, strain paf1, hits give low values 1 | locus YCL011C, strain gbp2, hits give low values 1 | locus YCL016C, strain dcc1, hits give low values 0.997 | locus YCL029C, strain bik1, hits give low values 0.997 | locus YCL061C, strain MRC1, hits give low values 1.03 | locus YCL069W, strain vba3, hits give low values 1.01 | locus YCR088W, strain abp1, hits give low values 1.01 | locus YDL005C, strain med2, hits give low values 1.01 | locus YDL035C, strain GPR1, hits give low values 1.02 | locus YDL040C, strain nat1, hits give low values 1.01 | locus YDL074C, strain BRE1, hits give low values 1.08 | locus YDL101C, strain DUN1, hits give low values 1.04 | locus YDL134C, strain PPH21, hits give low values 1.02 | locus YDL185W, strain tfp1, hits give low values 1 | locus YDL192W, strain arf1, hits give low values 0.995 | locus YDR001C, strain nth1, hits give low values 1.02 | locus YDR069C, strain doa4, hits give low values 1.02 | locus YDR101C, strain arx1, hits give low values 0.987 | locus YDR137W, strain rgp1, hits give low values 0.998 | locus YDR150W, strain NUM1, hits give low values 1.02 | locus YDR159W, strain sac3, hits give low values 0.989 | locus YDR162C, strain NBP2, hits give low values 1.03 | locus YDR195W, strain ref2 1.03 | locus YDR297W, strain sur2, hits give low values 1.02 | locus YDR334W, strain swr1, hits give low values 1.02 | locus YDR335W, strain msn5, hits give low values 1.01 | locus YDR388W, hits give low values 0.985 | locus YDR392W, strain spt3, hits give low values 0.959 | locus YDR502C, strain sam2, hits give low values 1.01 | locus YEL003W, strain gim4, hits give low values 1.01 | locus YEL037C, strain rad23, hits give low values 1.02 | locus YEL061C, strain CIN8 (second series), hits give low values 1.02 | locus YEL061C, strain CIN8, hits give low values 1.07 | locus YER015W, strain faa2, hits give low values 1.02 | locus YER016W, strain bim1, hits give low values 0.979 | locus YER110C, hits give low values 0.96 | locus YER111C, strain swi4, hits give low values 1.02 | locus YER155C, strain BEM2 (second series), hits give low values 0.996 | locus YER155C, strain BEM2, hits give low values 1 | locus YER167W, strain BCK2, hits give low values 1.02 | locus YFR010W, strain ubp6, hits give low values 1.03 | locus YGL078C, strain dbp3, hits give low values 0.985 | locus YGL086W, strain mad1, hits give low values 0.994 | locus YGL167C, strain pmr1, hits give low values 1.02 | locus YGL173C, strain kem1, hits give low values 1.02 | locus YGL227W, strain vid30, hits give low values 1.02 | locus YGL240W, strain doc1, hits give low values 1.03 | locus YGL248W, strain PDE1, hits give low values 1.03 | locus YGL253W, strain hxk2, hits give low values 1 | locus YGR078C, strain PAC10, hits give low values 1.03 | locus YGR135W, strain pre9, hits give low values 1.01 | locus YGR229C, strain SMI1, hits give low values 1.05 | locus YHR013C, strain ard1, hits give low values 1.01 | locus YHR027C, strain rpn1, hits give low values 1 | locus YHR030C, strain SLT2, hits give low values 1 and 0.98 | locus YHR079C, strain IRE1 (second series), hits give low values 1 | locus YHR079C, strain IRE1, hits give low values 0.95 | locus YHR129C, strain ARP1, hits give low values 1.02 | locus YHR142W, strain chs7, hits give low values 1.02 | locus YHR200W, strain rpn10, hits give low values 1 | locus YIL066C, strain RNR3, hits give low values 1.02 | locus YIL073C, strain SPO22, hits give low values 1.03 | locus YIL125W, strain kgd1, hits give low values 1.01 | locus YIR030C, strain dcg1, hits give low values 0.995 | locus YJL092W, strain hpr5, hits give low values 1.02 | locus YJL095W, strain BCK1 (second series), hits give low values 1.01 | locus YJL095W, strain BCK1, hits give low values 1.06 and 0.978 | locus YJL115W, strain asf1, hits give low values 1.02 | locus YJL129C, strain trk1, hits give low values 1.02 | locus YJL134W, strain LCB3, hits give low values 1.02 | locus YJL154C, strain vps35, hits give low values 1.01 | locus YJL164C, strain tpk1, hits give low values 1.01 | locus YJL166W, strain qcr8, hits give low values 1.03 | locus YJL168C, strain set2, hits give low values 0.997 | locus YJL187C, strain SWE1 (second series), hits give low values 1.03 | locus YJR066W, strain TOR1, hits give low values 0.96
active: locus YGR252W, strain gcn5, hits give low values 0.651 | locus YJR043C, strain POL32, hits give low values 1.2 [resistant]
